Sampled rows, rich in hits. Any-hit rate of the full collection: about 0.28%.
NPYLR7 ag: agonists of mosquito NPYLR7 receptor, primary screen, cell-based, Aedes aegypti, calcium fluorescence, mosquito biting behavior. Aedes aegypti neuropeptide Y-like receptor 7 (NPYLR7). HEK293T NPYLR7/Galpha15, GCaMP6s calcium fluorescence. AID 1259423, 2018. activation, % at 10 µM. 0.15% of 270,000 active; in the data active = activation above about 40%;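 also: 0% = vehicle and 100% = reference agonist at the receptor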
hcGAS inh: Primary biochemical luminescence assay for human cyclic GMP-AMP synthase inhibitors. Q8N884. recombinant h-cGAS, ATP depletion, Kinase-Glo luminescence. inhibition, % at 12.5 µM. 0.081% of 290,000 active;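 also: 0% = vehicle reaction and 100% = reaction without DNA for no activity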
Target sequence (Q8N884 whole entry, looked up): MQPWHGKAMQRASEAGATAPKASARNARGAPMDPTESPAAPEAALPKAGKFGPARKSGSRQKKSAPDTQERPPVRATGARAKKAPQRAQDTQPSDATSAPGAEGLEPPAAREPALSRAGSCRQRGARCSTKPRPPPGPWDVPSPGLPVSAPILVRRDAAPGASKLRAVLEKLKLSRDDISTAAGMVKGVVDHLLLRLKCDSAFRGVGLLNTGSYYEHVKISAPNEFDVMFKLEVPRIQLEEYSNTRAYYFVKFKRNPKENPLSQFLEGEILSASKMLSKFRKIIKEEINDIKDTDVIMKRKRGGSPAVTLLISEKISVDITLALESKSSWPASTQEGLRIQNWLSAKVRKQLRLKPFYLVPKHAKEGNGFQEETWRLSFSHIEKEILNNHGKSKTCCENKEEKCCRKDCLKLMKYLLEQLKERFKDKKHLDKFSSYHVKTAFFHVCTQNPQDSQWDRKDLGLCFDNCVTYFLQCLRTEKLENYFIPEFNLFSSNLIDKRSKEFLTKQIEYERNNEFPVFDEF
mcGAS inh: cyclic GMP-AMP synthase inhibitors, mouse, primary biochemical chemiluminescence. recombinant cGAS, Kinase-Glo ATP depletion luminescence. inhibition, % at 12.5 µM. 0.15% of 160,000 active;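 also: 0% = negative control wells and 100% = reference inhibitor with no enzyme activity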
The depositor's hits bear a star; . = not tested or not shown; + = active, no number; ! = not confirmed by another sample. Rule as the data show it, unless noted: active = inhibition above about 40%; inactive = the rest.

SMILES | NPYLR7 ag | hcGAS inh | mcGAS inh
CCc1nc2ccc(C(=O)N(C)CCN(C)C)cn2c1N(C)C(=O)C1CCCCC1 | -9.8 | 10.0 | 4.1
O=C1CCCCCN1CO | -5.5 | 82.9* | 2.8
Cc1ccc(-c2cnn3c(N4CCCCC4)cc(C)nc23)cc1 | -7.5 | -0.9 | -4.1
CC1(C)OC2OC(C(O)c3cc(O)c4c(c3O)C(=O)c3ccccc3C4=O)C(C)(O)C2O1 (stereo unspecified) | 105.8* | 24.3 | .
CCC1(CCC(=O)NC(c2ccccc2)c2ccc(Cl)cc2)CCC(=O)N1 (stereo unspecified) | 4.3 | -7.7 | -12.7
C#CCN1CCN(C(=O)C2CSc3ccccc32)CC1 (stereo unspecified) | 1.7 | -8.8 | .
CCOc1cc2c(cc1C=C(C#N)C#N)OC(C)C2 (stereo unspecified) | 95.4* | -5.0 | .
CCCNC(=O)NCC(=O)N(C)Cc1ccc(Br)cc1 | 0.5 | -5.0 | .
CCN(CC)CCN(C(=O)c1ccc([N+](=O)[O-])o1)c1nc2cc3c(cc2s1)OCCO3 | -9.0 | -0.4 | -0.8
O=C(c1cn(CC2CCCCC2)nn1)N1CCCC(c2nc3ccccc3[nH]2)C1 (stereo unspecified) | . | -4.9 | -11.3
COC(=O)C1=C(C(=O)OC)C2C=CC=C(c3ccccc3)N2C(C(=O)OC)=C1C(=O)OC (stereo unspecified) | 3.9 | -8.9 | .
CC(=O)Nc1sc2c(c1-c1nc3ccccc3s1)CCN(C(C)=O)C2 | 3.3 | 7.2 | .
Cc1ccc(-c2nc(C(=O)NN=C3N=NC(C)C(=O)N3)cs2)cc1 (stereo unspecified) | -0.1 | -7.0 | -13.5
CCc1nn(C(C)C(=O)NC(C)CCc2ccco2)c(=O)c2cc3occc3n12 (stereo unspecified) | 67.6* | -4.1 | -2.9
CCC(C)[n+]1c(C)cc(C=C2Sc3ccccc3N2C)cc1C (stereo unspecified) | 172.6* | 6.6 | .
Oc1ccccc1C1=NNC2(CC3CC2C2CCCC32)S1 (stereo unspecified) | -7.7 | 78.1* | .
CN1CCN2CCN(C(=O)CCCOc3ccccc3)CC2C1=O (stereo unspecified) | 0.4 | 3.7 | 0.9
O=c1cc(-c2ccccc2)n2c(=S)[nH]nc2[nH]1 | -3.3 | 63.8* | .
Cc1sc(=NC(=O)c2cccc(C(F)(F)F)c2)n(C(C)C(=O)NC2CC2)c1C (stereo unspecified) | 6.9 | 184.3* | .
O=C(C1CCCC1)N1CCCC(N2CCN(CCOc3ccccc3)CC2)C1 (stereo unspecified) | -4.9 | 1.1 | 0.8
CC(C)c1nc(NC(=O)c2[nH]ncc2Br)n(C)n1 | 84.9* | 49.3* | .
O=C1c2ccccc2-c2nc3ccccc3nc21 | 2.3 | -0.7 | .
S=c1[nH]nc(-c2cc(-c3cccs3)nc3ccccc23)o1 | -0.8 | 76.8* | .
CCCCS(=O)(=O)N1CCN(c2ccc(-n3ccc(C)n3)nn2)CC1 | -2.6 | -6.3 | -9.4
O=C(c1ccc(CSc2nc(-c3ccccc3)cc(N3CCN(c4ccccc4F)CC3)n2)cc1)N1CCCC1 | 11.4 | -9.8 | -4.5
SMILES | NPYLR7 ag | hcGAS inh | mcGAS inh
C[C@@H]1OC(O[C@H]2[C@H](OC(=O)[C@]34CCC(C)(C)CC3C3=CCC5[C@@]6(C)CC[C@H](OC7O[C@@H](C)[C@H](O[C@@H]8OC[C@@H](O)[C@H](O)[C@H]8O)[C@@H](O)[C@H]7O)C(C)(C)C6CC[C@@]5(C)[C@]3(C)CC4O)OC[C@H](O)[C@H]2O)[C@H](O)[C@H](O)[C@H]1O[C@@H]1O[C@H](CO)[C@@H](O)[C@H](O)[C@H]1O (stereo partly specified) | 54.1* | -1.4 | .
CN(C)C(=O)N1CCCN(c2nc(Cc3ccccc3)nc3c2cnn3-c2ccccc2)CC1 | 12.0 | -3.3 | -3.8
C=c1[nH]n(-c2ccccc2)c(=O)c1=CC=C1N(C)c2ccccc2C1(C)C | 19.0 | -8.6 | .
COc1ccc(S(=O)(=O)N(CC(=O)N2CCc3sccc3C2c2ccc(Cl)cc2Cl)C2CCCCC2)cc1 (stereo unspecified) | 21.4 | -3.3 | -4.9
CC(CC1=[N+](c2ccccc2)C(C)(O)CS1)=Nc1ccccc1 (stereo unspecified) | 0.1 | -4.6 | .
COc1cccc(C(=O)Nc2nn(C)c3c2C(c2ccccc2)CC(=O)N3)c1 (stereo unspecified) | -13.1 | -2.2 | -6.0
COCCN=Cc1cc(Br)cc(Br)c1O | 8.8 | 67.6* | 2.4
COc1ccc(C(=O)N(Cc2ccccc2)C2CCC(NC(=O)C3CCN(C(=O)c4ccccc4Cl)CC3)CC2)cc1 (stereo unspecified) | 45.2* | -4.9 | -7.1
CCCCC(CC)CN=C(N)NC(N)=NCCCCCCN=C(N)NC(N)=NCC(CC)CCCC (stereo unspecified) | 45.8*! | 3.7 | -5.0
O=C(Nc1cccc(C(=O)Nc2ccc(S(=O)(=O)O)c3cc(S(=O)(=O)O)cc(S(=O)(=O)O)c23)c1)Nc1cccc(C(=O)Nc2ccc(S(=O)(=O)O)c3cc(S(=O)(=O)O)cc(S(=O)(=O)O)c23)c1 | -1.7 | -1.2 | 85.7*
COc1cc(OC)c(OC)cc1CO | 3.8 | -5.4 | -9.2
COC(=O)CCC(=O)c1ccc(Br)s1 | -3.0 | -6.2 | -4.3
NC(=O)C1CCN(C(=O)CCN(CCc2ccccc2)C(=O)c2cnccn2)CC1 | 6.4 | + | .
Cc1ccc(F)cc1CC(=O)NC1C=CS(=O)(=O)C1 (stereo unspecified) | 8.1 | -0.8 | 3.2
COc1cccc(OC)c1OCCCOc1ccc(Br)cc1Cl | -6.3 | -5.2 | .
Cc1cccc2ncc(C(=O)N3CCC4(CCNC(=O)CC4)CC3)c(=O)n12 | 13.4 | -2.5 | .
Nc1ccc(Oc2ccc([N+](=O)[O-])cc2)cc1 | -10.8 | 0.8 | .
O=C(NCCN1CCCCC1)c1cc2n(n1)CCN(Cc1cccc(C(F)(F)F)c1)C2=O | -6.1 | 6.8 | 46.5*
CCOC(=O)COc1cc2c(-c3cc4ccccc4o3)cc(=O)oc2cc1C | 0.2 | -3.4 | -5.9
CN1C(=S)N(c2ccc3c(c2)CCC3)C(=O)/C1=C/c1ccc(N(C)C)cc1 | 4.1 | -13.1 | -10.3
COC(=O)n1c(=O)oc2cc(S(=O)(=O)N3CCOCC3)ccc21 | -0.9 | -5.9 | .
CC1CC(c2cccc(F)c2)N(C(=O)NCCC(=O)N(C)C)C1 (stereo unspecified) | 0.2 | 6.2 | -8.9
CCOc1cc(C=C(C#N)S(C)(=O)=O)ccc1OC | 6.2 | -5.3 | -5.1
CCc1ccc(N2C(=O)c3ccccc3NC2c2cc(OC)c(O)c(OC)c2)cc1 (stereo unspecified) | 8.2 | -2.6 | -5.7
O=C(c1cc(-c2ccccc2)nn1-c1ccc(F)cc1)N1CCc2ccccc2C1 | 8.5 | -2.3 | 0.0
SMILES | NPYLR7 ag | hcGAS inh | mcGAS inh
O=C(COC(=O)C=Cc1ccco1)COC(=O)C=Cc1ccco1 | -15.0 | 16.3 | .
Cc1csc(N2C(=N)SC(c3ccccc3)C2=O)n1 (stereo unspecified) | 1.2 | -3.0 | -1.2
Clc1ccc(C2=Nc3ncnn3C(c3ccc(Cl)cc3)C2)cc1 (stereo unspecified) | 8.5 | -7.2 | .
CC1=C(C(=O)OCC(C)C)C(c2ccccc2[N+](=O)[O-])NC(=O)N1C (stereo unspecified) | -1.1 | -6.7 | -4.7
CN1CCN(Cc2c(O)ccc3c2O/C(=C\c2cc4cc(Br)ccc4o2)C3=O)CC1 | 61.9* | -3.5 | -4.9
O=C1c2ccccc2C(=O)C1c1ccnc2ccccc12 | 102.6* | -3.7 | -1.5
CS(=O)(=O)c1cccc(C(=O)NCc2ccco2)c1 | 2.5 | -5.8 | .
Cc1cc(=O)[nH]c2n[nH]c(=S)n12 | -3.8 | 28.0 | .
CCN1C(=Cc2ccc3cc(C)ccc3[n+]2CC)Sc2ccccc21 | 73.5* | 8.3 | .
N#CC(C(=O)COc1cc(F)ccc1F)c1nc2ccccc2s1 (stereo unspecified) | 9.3 | -8.6 | .
Cc1cc(C)nc(SCc2cc(=O)c(OC(=O)C3c4ccccc4Oc4ccccc43)co2)n1 | -6.4 | -2.4 | 92.8*
Cc1cc(O)c(CN2CCN(CCO)CC2)c2c1C(=O)/C(=C/c1cccc(Br)c1)O2 | 24.8 | -7.5 | 5.6
CCOC(=O)/C(C#N)=C1/Sc2ccccc2N1C | -2.0 | 1.9 | .
